# Rows were chosen to be rich in hits. Some 22% of all compounds tested hit in one or more screens of this group.
# LmPK inh: qHTS Assay for Inhibitors of Leishmania Mexicana Pyruvate Kinase (LmPK); Q27686; purified LmPK, Kinase-Glo ATP luminescence, 1 h; Potency, µM (doses to about 57.5 µM), inactives show at the top dose activity change, negative = inhibition, usual class: inhibitors; hit rate 0.37% among 290,000; note: potency is the fitted concentration of half-maximal effect; % is set by controls: 0 for no effect and ±100 for the full control effect
# Target sequence (Q27686 whole entry, looked up): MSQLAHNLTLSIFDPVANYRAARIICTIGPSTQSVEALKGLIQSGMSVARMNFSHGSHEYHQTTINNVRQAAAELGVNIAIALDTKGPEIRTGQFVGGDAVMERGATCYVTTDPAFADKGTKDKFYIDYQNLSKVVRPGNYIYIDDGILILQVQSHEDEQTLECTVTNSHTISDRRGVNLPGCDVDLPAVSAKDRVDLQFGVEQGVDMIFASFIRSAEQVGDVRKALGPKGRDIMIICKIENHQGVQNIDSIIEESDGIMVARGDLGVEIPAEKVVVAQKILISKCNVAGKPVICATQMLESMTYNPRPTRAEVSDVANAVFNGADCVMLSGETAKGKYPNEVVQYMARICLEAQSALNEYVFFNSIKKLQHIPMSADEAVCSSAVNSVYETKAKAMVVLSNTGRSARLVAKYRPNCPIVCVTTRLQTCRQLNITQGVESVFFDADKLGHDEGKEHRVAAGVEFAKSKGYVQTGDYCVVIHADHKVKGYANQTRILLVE
#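 Purified LmPK (0.1 nM) converted ADP (0.1 mM) to ATP with PEP (0.5 mM) in imidazole buffer pH 7.2 with KCl and MgCl2, 1 h at room temperature. ATP was read by Kinase-Glo luminescence; data normalized to uninhibited and no-enzyme controls.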
# Pf growth 96h: Primary qHTS for delayed death inhibitors of the malarial parasite plastid, 96 hour incubation | Potency, µM (highest dose often 28.7 µM), inactives show top-dose activity change, negative = inhibition, hits mostly inhibitors | hit rate 6.9% among 320,000 | P. falciparum luciferase reporter growth, 96 h; note: potency is the fitted concentration of half-maximal effect; % is set by controls: 0 for no effect and ±100 for the full control effect
#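 Readout is luminescence from an integrated firefly luciferase in P. falciparum. Red cells, 2% hematocrit and 0.05% parasitemia final, were cultured with compound through two parasite generations (96 hours) at 37 C, 5% CO2.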
# CHX counter: Cycloheximide Counterscreen for Small Molecule Inhibitors of Shiga Toxin. hit rate 12% among 300,000. max response, %. cell reporter, cycloheximide protein synthesis inhibition counterscreen. AID 2314, 2010; in the data active = max response mostly above about 13%, no sharp cut-off; inactive = mostly below about 14%; note: read at 38.3 µM for the half of the compounds with a filed dose; 0% is about no effect
# Pf growth 48h: Primary qHTS for delayed death inhibitors of the malarial parasite plastid, 48 hour incubation; Potency, µM (top dose mostly 28.7 µM), for the others: top-dose activity change, negative = inhibition, most hits filed as inhibitors; P. falciparum luciferase growth in erythrocytes, 48 h; hit rate 5.9% among 310,000; note: potency is the fitted concentration of half-maximal effect; % is set by controls: 0 for no effect and ±100 for the full control effect
#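 A one-generation exposure of luciferase-tagged malaria parasites in RPMI 1640/Albumax erythrocyte culture, 37 C and 5% CO2. Inhibition is inferred from decreased luminescence after adding detection reagent.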
# Shiga toxin inh: A qHTS for Small Molecule Inhibitors of Shiga Toxin; Vero cells, Shiga toxin protein synthesis inhibition reporter; inhibition, % at 38.7 µM; hit rate 9.2% among 290,000; AID 2315, 2010; in the data active = inhibition mostly above about 28%, no sharp cut-off; inactive = mostly below about 43%; note: 0% is about no effect
# * marks the source's active call; other numbers are inactive results; ? = inconclusive; . = no result shown; [ ] = dose if it differs, or a comment. Unless noted, calls come from the whole dose curve; as a rule, active = well fitted inhibition curve with a large enough effect; inconclusive = small, poorly fitted or top-dose-only effect, or another doubt; inactive = no such curve, though single readings can be large or run the other way.
SMILES,LmPK inh,Pf growth 96h,CHX counter,Pf growth 48h,Shiga toxin inh
C/C(=N\NC(N)=S)c1cc(-c2ccccc2)c(-c2ccccc2)s1,2.3%,?,-0.1,9.28µM*,.
COCCN(C(=O)COC(=O)CCOc1ccccc1)c1c(N)n(Cc2ccccc2)c(=O)[nH]c1=O,.,0.6%,.,12.1%,.
NS(=O)(=O)c1ccc(CNC(=O)c2ccc3c(=O)n4c(nc3c2)CCC4)cc1,.,18.5%,.,23.7%,.
CCc1ccc(NC2=NCCCS2)cc1,0.9%,10.9%,14.9*,35.3%,35.0*
COc1ccc2c(c1)CC/C(=C/c1ccccn1)C2=O,-14.2%,10.2%,55.2*,57.8%,99.5*
Cc1ccc(S(=O)(=O)N2CCN(S(=O)(=O)c3cccs3)CC2)cc1,-6.2%,2.3%,32.9*,18.1%,55.7*
CCCCCC/C(=N/O)c1ccccn1,0.1%,?,11.7,11.7µM*,3.3
COC(=O)c1ccc(N2Cc3ccccc3/C2=N\C(=O)Nc2ccccc2)cc1,-1.0%,32.6%,6.2,42.0%,8.0
CCOC(=O)CNC(=O)CSc1nnc(NC(=O)c2ccc(S(=O)(=O)N3CCOCC3)cc2)s1,-4.4%,31.5%,-4.7,2.5%,-3.5
CN(C)S(=O)(=O)c1ccc(-c2csc(N/N=C/c3ccc(O)cc3)n2)cc1,10.3%,0.0657µM*,14.0*,0.329µM*,32.4
CC(CN1CCCCC1)NC(=O)c1cccs1 (configuration not stated),-0.6%,-19.2%,1.5,-21.6%,-3.1
Cc1cccc2sc(N(CCCN(C)C)C(=O)CCc3ccccc3)nc12,3.5%,1.85µM*,-5.3,?,-12.4
CCOC(=O)c1cn2nc(Oc3ccc(C#N)cc3)ccc2n1,0.5%,8.6%,-1.9,-8.9%,16.4
COC(=O)c1cc2c(ccn2-c2ccc(F)cc2)n1Cc1ccc(OC)cc1,-0.1%,?,46.9*,?,53.9*
N#C/C(=C\c1ccc(N2CCOCC2)c([N+](=O)[O-])c1)c1nc2ccccc2[nH]1,0.4%,?,12.5*,?,13.4
Cc1ccc(C2(C)NC(=O)N(CC(=O)Nc3ccccc3C(=O)NC3CCCC3)C2=O)cc1 (configuration not stated),.,?,.,-22.7%,.
COc1ccc(C2=Nn3c(nnc3-c3ccc(OC)cc3OC)SC2)cc1,.,.,-4.0,.,-5.1
O=C(Cc1ccccc1)Nc1ccc(Br)c(Cl)c1,-1.9%,153.8%,20.6*,47.6%,25.4*
CCOC(=O)N1CCN(C(=O)COC(=O)Cc2ccc(Cl)cc2)CC1,-0.2%,20.5%,-5.0,4.4%,-7.3
CCOc1ccc(C(=O)Nc2nnc(S(=O)(=O)Nc3ccccc3C)s2)cc1,-9.0%,?,-1.3,37.9%,1.0
CCC1(c2ccc(F)cc2)NC(=O)N(CC(=O)Nc2cc(C)on2)C1=O (configuration not stated),.,?,.,-5.4%,.
Cc1ccc2cc(CN(CC3CCCO3)C(=O)NC3CCCCC3)c(=O)[nH]c2c1C (configuration not stated),2.5%,3.4%,-2.2,9.2%,-2.1
Cc1ccnc(NC(=O)CCC2CCCCC2)c1,-23.1%,.,41.6*,-12.9%,126.2*
CN(Cc1ccc(F)cc1)C(=O)c1cccc(OC2CCN(C3CCCC3)CC2)c1,-2.4%,4.5%,0.5,-12.7%,1.9
COc1ccc(/C=C2\CCc3ccccc3C2=O)cc1OC,-9.7%,129.0%,52.1*,59.4%,139.0*
SMILES,LmPK inh,Pf growth 96h,CHX counter,Pf growth 48h,Shiga toxin inh
c1cncc(CN=C2Nc3ccccc3CS2)c1,14.4%,?,15.9,35.6%,51.0
COC(=O)C1=C(Nc2ccc(C)cc2)C=C(C)C(C(=O)OC)C1c1cccc(OC)c1 (configuration not stated),1.4%,1.65µM*,9.7,2.62µM*,38.3
O=C(Cc1ccc(-c2ccccc2)cc1)Nc1ccccc1,-4.8%,-3.2%,21.5*,12.9%,21.4
CCOC(=O)C1=C(COC(=O)C2CC(=O)N(c3ccc(C)cc3)C2)NC(=O)NC1C (configuration not stated),.,19.3%,.,-26.8%,.
CSCCC1NC(=S)N(Cc2ccccc2)C1=O (configuration not stated),?,32.2%,-2.9,?,-3.0
CCN(CC(=O)NCc1cccs1)C(=O)c1ccc(S(=O)(=O)Nc2ccccc2C)cc1,.,-1.2%,.,2.0%,.
CC1COC2=C1C(=O)C(=O)c1c2ccc2c1CCCC2(C)C (configuration not stated),.,.,35.5,.,52.6*
O=[N+]([O-])c1ccc(O)c(/C=N/Nc2ncnc3c2cnn3-c2ccccc2)c1,-1.7%,0.522µM*,-1.5,1.17µM*,-1.9
O=C(Nc1cccc([N+](=O)[O-])c1)c1ccc(N2CCCC2=O)cc1,-0.2%,51.9%,18.5,44.8%,6.2
Cc1cc(NC(=O)Nc2ccc(Cl)cc2)n(C)n1,-0.8%,-15.1%,14.5,9.7%,15.0
COc1cc(C=C2C(=O)c3ccccc3C2=O)cc(OC)c1,-0.1%,53.0%,14.7,?,15.3
COC(=O)c1ccccc1NC(=O)Cn1c(=O)n(CCC(=O)NC2CCN(Cc3ccccc3)CC2)c(=O)c2ccccc21,-0.4%,9.28µM*,0.7,92.9%,2.6
COc1ccc(-c2onc3ccc(C(=O)/C=C/N(C)C)cc23)cc1,13.5%,?,-2.7,10.4µM*,-6.6
Cc1cc(=O)oc2cc(OCC(=O)OCC(=O)N3CCC(C)CC3)ccc12,2.4%,1.3%,-2.4,20.9%,0.3
Nc1ccc2c(c1)OC1(CCCC1)O2,-3.5%,4.15µM*,47.5*,36.7%,99.0*
COC(=O)COc1ccc(S(=O)(=O)Nc2cc(OC)ccc2OC)cc1,3.1%,?,8.7,31.3%,-19.0
C=C(C)CN=c1scc(C)n1/N=C/c1ccco1,1.0%,?,2.3,5.8%,10.2
CCCCC1C2C(=O)N(c3ccc(C)cc3)C(=O)C2ON1c1ccccc1 (configuration not stated),1.9%,0.0%,34.7*,39.4%,103.7*
Cc1ccc(C2=NN=C(NC(=O)C(F)(F)F)SC2)cc1,-6.6%,?,26.5*,201.9%,110.8*
O=[N+]([O-])c1cccc(N/N=C/c2cc([N+](=O)[O-])ccc2O)c1,0.1%,2.7%,28.2*,-12.7%,48.6*
CCN=c1scc(C)n1/N=C/c1cc(Br)c(O)c(Br)c1,-1.5%,?,19.8,?,31.5*
O=S(=O)(NCCN1CCOCC1)c1cc(Cl)ccc1Cl,-11.4%,6.57µM*,-0.9,1.6%,0.2
COc1cc(C)c(CN2CCN(C(C)C(=O)NC(C)c3ccccc3)CC2)cc1OC (configuration not stated),-5.2%,3.4%,-2.6,-15.0%,-8.9

# Screens (PubChem)
